Measured values: PubChem BioAssay AID1159580 (chemical genetic matrix, 2015)
The campaign covered roughly 5,500 compounds. About 2,000 (36%) were called active. Another 18% or so got no clear call; they are omitted. No stated cut-off is given here; in the data, active means normalized growth mostly below about 0.91 (no sharp cut-off); inconclusive means no clear call, values can overlap the other calls; inactive means mostly above about 0.92. This is one part of the list.

Assay: chemical genetic growth profiling, strain panel (AID 1159580);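 further: tested at 20 µM; growth read once vehicle control cultures reached saturation at 30 °C; 1 = growth at the plate median or of vehicle wells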
Details: S. cerevisiae deletion strains, growth OD

Measured: normalized growth

COc1cc2c(cc1OC)-c1c(oc3c4c(ccc3c1=O)OC(C(C)C)C4)CO2 (stereo unspecified)
inactive: locus YAL013W, strain DEP1, stronger effect = lower value 1.01 | locus YBR021W, strain FUR4, stronger effect = lower value 1.06 | locus YBR229C, strain ROT2, stronger effect = lower value 1.01 | locus YCL029C, strain bik1, stronger effect = lower value 0.99 | locus YDL035C, strain GPR1, stronger effect = lower value 1.05 | locus YDL074C, strain BRE1, stronger effect = lower value 1.06 | locus YDL101C, strain DUN1, stronger effect = lower value 0.981 | locus YDL134C, strain PPH21, stronger effect = lower value 0.983 | locus YDL185W, strain tfp1, stronger effect = lower value 0.942 | locus YDL192W, strain arf1, stronger effect = lower value 1.01 | locus YDR101C, strain arx1, stronger effect = lower value 1.04 | locus YDR162C, strain NBP2, stronger effect = lower value 0.978 | locus YDR318W, strain mcm21, stronger effect = lower value 0.973 | locus YDR388W, stronger effect = lower value 0.982 | locus YDR502C, strain sam2, stronger effect = lower value 0.978 | locus YER110C, stronger effect = lower value 0.989 | locus YER155C, strain BEM2, stronger effect = lower value 0.997 | locus YER167W, strain BCK2, stronger effect = lower value 1.01 | locus YGL078C, strain dbp3, stronger effect = lower value 0.938 | locus YGL086W, strain mad1, stronger effect = lower value 0.983 | locus YGL248W, strain PDE1, stronger effect = lower value 0.988 | locus YGR078C, strain PAC10, stronger effect = lower value 0.982 | locus YGR135W, strain pre9, stronger effect = lower value 0.923 | locus YGR252W, strain gcn5, stronger effect = lower value 1.03 | locus YHR079C, strain IRE1 (second series), stronger effect = lower value 0.969 | locus YHR094C, strain hxt1, stronger effect = lower value 0.979 | locus YHR129C, strain ARP1, stronger effect = lower value 1 | locus YHR200W, strain rpn10, stronger effect = lower value 0.985 | locus YIL066C, strain RNR3, stronger effect = lower value 1.03 | locus YIL073C, strain SPO22, stronger effect = lower value 0.942 | locus YIL125W, strain kgd1, stronger effect = lower value 0.984 | locus YIR030C, strain dcg1, stronger effect = lower value 0.968 | locus YJL095W, strain BCK1, stronger effect = lower value 0.965 | locus YJL134W, strain LCB3, stronger effect = lower value 1 | locus YJL168C, strain set2, stronger effect = lower value 0.979 | locus YJL187C, strain SWE1 (second series), stronger effect = lower value 0.974 | locus YJR075W, strain HOC1, stronger effect = lower value 0.971 | locus YKL009W, strain mrt4, stronger effect = lower value 1.02 | locus YKL068W, stronger effect = lower value 0.98 | locus YKL085W, strain MDH1 (second series), stronger effect = lower value 0.973 | locus YKL085W, strain MDH1, stronger effect = lower value 0.973 | locus YKL190W, strain CNB1, stronger effect = lower value 0.992 | locus YKR001C, strain vps1, stronger effect = lower value 1.01 | locus YLR039C, strain RIC1, stronger effect = lower value 0.998 | locus YLR058C, strain SHM2, stronger effect = lower value 1 | locus YLR102C, strain apc9, stronger effect = lower value 0.988 | locus YLR268W, strain sec22, stronger effect = lower value 1.04 | locus YLR330W, strain CHS5, stronger effect = lower value 0.998 | locus YLR342W, strain FKS1 (second series), stronger effect = lower value 1.1 | locus YLR371W, strain rom2, stronger effect = lower value 0.982 | locus YLR418C, strain cdc73, stronger effect = lower value 0.981 | locus YML016C, strain PPZ1, stronger effect = lower value 0.989 | locus YML032C, strain rad52, stronger effect = lower value 1.01 | locus YML124C, strain tub3, stronger effect = lower value 0.971 | locus YMR078C, strain ctf18, stronger effect = lower value 0.962 | locus YMR223W, strain ubp8, stronger effect = lower value 0.979 | locus YMR263W, strain SAP30, stronger effect = lower value 0.984 | locus YMR307W, strain GAS1, stronger effect = lower value 1.15 | locus YNL067W, strain RPL9B, stronger effect = lower value 0.964 | locus YNL153C, strain GIM3, stronger effect = lower value 0.963 | locus YNL233W, strain BNI4, stronger effect = lower value 0.984 | locus YNL250W, strain rad50, stronger effect = lower value 0.93 | locus YNL271C, strain bni1, stronger effect = lower value 0.958 | locus YNL298W, strain CLA4, stronger effect = lower value 0.979 | locus YNL307C, strain MCK1, stronger effect = lower value 0.985 | locus YNR052C, strain pop2, stronger effect = lower value 0.962 | locus YOL006C, strain TOP1, stronger effect = lower value 1.17 | locus YOL012C, strain htz1 0.827 | locus YOL147C, strain pex11, stronger effect = lower value 0.973 | locus YOR061W, strain CKA2, stronger effect = lower value 1.02 | locus YOR069W, strain VPS5, stronger effect = lower value 0.996 | locus YOR136W, strain idh2, stronger effect = lower value 0.965 | locus YOR144C, strain elg1, stronger effect = lower value 1 | locus YOR184W, strain ser1, stronger effect = lower value 1.08 | locus YOR316C, strain cot1, stronger effect = lower value 0.97 | locus YPL241C, strain CIN2, stronger effect = lower value 0.986 | locus YPR119W, strain clb2, stronger effect = lower value 0.966 | locus YPR141C, strain kar3, stronger effect = lower value 0.954 | locus YPR163C, strain tif3, stronger effect = lower value 0.988 | locus YPR167C, strain met16, stronger effect = lower value 0.973 | strain wtn01, stronger effect = lower value 1.03
